Only some compounds are listed: those with a hit (about 0.49% of all), similar ones and a draw of the others.
LDHA inh = qHTS assay for inhibitors of human lactate dehydrogenase; purified LDHA, NADH/diaphorase-resazurin fluorescence; hits give low values; AID 1347041, 2019; actives 0.15% (n = 480,000); activity change, % (values are at about 110 or 230 µM); L-lactate dehydrogenase A chain (Homo sapiens), P00338; in the data active = activity change below about -30%; inconclusive = mostly about -25% to -30%;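 note: plate controls were DMSO wells for no effect and wells without enzyme for full effect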
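Human LDH5 (2 nM) was incubated with 0.06 mM NADH and 0.2 mM pyruvate for 5 min at room temperature in Tris pH 7.4. Remaining NADH was coupled through diaphorase/resazurin, and resorufin fluorescence was read at 0 and 20 min.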
Vif-A3F inh = qHTS for Inhibitors of Vif-A3F Interactions: qHTS; HeLa A3F-eYFP + Vif (tagged APOBEC3F with the HIV-1 protein that degrades it), YFP fluorescence increase; Potency, µM (highest dose often 46.1 µM), without a hit: at the top dose activity, negative = active; actives 0.2% (n = 390,000); AID 602313, 2012; note: potency is the fitted concentration of half-maximal effect; % of control where 0% means no effect; nearly all actives have a fitted effect of over 65% in size
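HeLa cells stably expressing Vif plus C-terminally eYFP-tagged A3F were seeded, incubated overnight at 37 deg C, dosed with compound, incubated overnight again at 37 deg C. Yellow fluorescence (Ex 488/Em 500-530) reported blocked Vif-mediated A3F-eYFP degradation.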
Anesthetic bind = qHTS Assay for Identification of Novel General Anesthetics | Ferritin light chain (Equus caballus), P02791 | apoferritin/1-aminoanthracene competitive binding, fluorescence | Potency, µM (doses to about 77.5 µM), inactives show at the top dose activity change, negative = displacement, actives largely listed as inhibitors | actives 0.074% (n = 350,000) | AID 485281, 2010; note: potency is the fitted concentration of half-maximal effect; % is set by controls: 0 for no effect and ±100 for the full control effect; nearly all actives have a fitted effect of over 20% in size
Target sequence (P02791 2-175 limits assumed): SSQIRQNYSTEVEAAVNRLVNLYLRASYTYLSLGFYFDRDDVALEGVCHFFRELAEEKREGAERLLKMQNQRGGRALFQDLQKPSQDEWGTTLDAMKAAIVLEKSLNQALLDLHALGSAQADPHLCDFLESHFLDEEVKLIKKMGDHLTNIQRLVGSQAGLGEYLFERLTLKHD
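Read-out: endpoint 1-AMA fluorescence, excitation 380 nm and emission 535 nm, after compounds sit 10 min at room temperature with 10 uM horse-spleen apoferritin in 50% saturated 1-AMA/PBS. Values come from four-parameter Hill fits.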
Vif-APOBEC3G blk = qHTS for Inhibitors of Vif-A3G Interactions: qHTS; HeLa A3G-eYFP + Vif (tagged APOBEC3G with the HIV-1 protein that degrades it), YFP fluorescence, overnight; Potency, µM (highest dose often 46.1 µM), inactives show at the highest dose activity, negative = active, usual class: inhibitors; actives 0.076% (n = 410,000); note: potency is the fitted concentration of half-maximal effect; % is set by controls: 0 for no effect and ±100 for the full control effect; nearly all actives have a fitted effect of over 60% in size
Target sequence (Q9HC16 whole entry, looked up): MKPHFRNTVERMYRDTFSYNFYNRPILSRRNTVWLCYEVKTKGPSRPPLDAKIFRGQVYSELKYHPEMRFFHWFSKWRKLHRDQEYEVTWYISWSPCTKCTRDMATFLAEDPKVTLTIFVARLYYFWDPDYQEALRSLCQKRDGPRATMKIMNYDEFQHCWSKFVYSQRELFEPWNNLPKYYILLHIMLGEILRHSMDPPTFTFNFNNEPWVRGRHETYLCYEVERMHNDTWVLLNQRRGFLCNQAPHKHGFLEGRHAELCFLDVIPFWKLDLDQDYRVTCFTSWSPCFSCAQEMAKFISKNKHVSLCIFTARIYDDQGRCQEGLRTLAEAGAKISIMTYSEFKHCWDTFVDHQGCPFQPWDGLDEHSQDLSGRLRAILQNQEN
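HeLa cells stably expressing Vif and C-terminally eYFP-tagged A3G, seeded overnight at 37 deg C, then exposed to compound by pintool overnight at 37 deg C. Rise in yellow fluorescence (Ex 488/Em 500-530, Acumen) marks blocked Vif-driven A3G degradation.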
Epigenetic derep = Quantitative High-Throughput Screen for Regulators of Epigenetic Control | actives 0.2% (n = 280,000) | Potency, µM (titrated, usually from 53.9 µM), without a hit: at the highest dose GFP activation, hits mostly activators | murine LDR cells, GFP reporter derepression, 30 h | AID 1865, 2009; note: potency is the fitted concentration of half-maximal effect; % of control where 0% means no effect; nearly all actives have a fitted effect of over 60% in size
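Reporter derepression read as number of fluorescent GFP-positive objects, 20-120 um in size, counted by laser-scanning cytometer. Mouse LDR line with an epigenetically silenced CMV-GFP locus; compound incubation 30 h, 37 C.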
Numbers without * were called inactive; ? = inconclusive; . = no result shown; ! = repeats disagree. Unless noted, calls come from the whole dose curve; as a rule, active = well fitted curve in the direction sought with a large enough effect; inconclusive = small, poorly fitted or top-dose-only effect, or another doubt; inactive = no such curve, though single readings can be large; an effect the other way counts as inactive or inconclusive.

SMILES	LDHA inh	Vif-A3F inh	Anesthetic bind	Vif-APOBEC3G blk	Epigenetic derep
N#CCOc1nc(N2CCOCC2)nc(N2CCOCC2)n1	-30.7*!	0.5%	-3.0%	1.2%	0.9%
NS(=O)(=O)c1ccc(NC(=S)N2CCN(c3ccc(Cl)c(Cl)c3)CC2)cc1	3.8	-6.5%	-8.8%	-0.2%	3.4%
O=c1c2ccccc2sn1-c1cccc(Cl)c1	-11.5	?	.	-9.2%	.
COCCNC(=O)C1(C)CCCN(C(=O)c2ccc(C#N)cc2)C1 (configuration not stated)	0.1	.	.	-0.2%	.
CC(=O)N1C(c2ccccc2)CC(=O)OC1c1ccc2c(c1)OCO2 (configuration not stated)	2.1	3.8%	-12.4%	-0.2%	-1.6%
COC(CNC(=O)c1ccc2nc(-c3ccccc3)c(-c3ccccc3)nc2c1)OC	-7.3	-0.7%	-5.6%	0.9%	-4.3%
Cc1ccc(CN2CCC(N3CC(C)OC(C)C3)CC2)cc1 (configuration not stated)	-32.5*	-3.1%	-13.4%	-2.1%	.
Clc1ccc2[nH]c3c(NCCN4CCOCC4)ncnc3c2c1	-11.2	-0.5%	0.2%	6.3%	0.9%
COc1cc(C(=O)NCC(=O)N2CCN(S(=O)(=O)c3cc(C)ccc3C)CC2)cc(OC)c1OC	-0.9	-14.6%	-7.6%	6.31µM*	.
COc1ccc(CC(=O)OCC(=O)c2ccc3c(c2)OCCCO3)cc1	-30.2*	.	.	.	.
Cc1ccc(NCc2ccc([N+](=O)[O-])s2)cc1	0.8	-1.3%	15.8µM*	1.3%	.
CCn1nc(C(=O)Nc2nc(-c3ccc(NC(C)=O)cc3)cs2)c2ccccc2c1=O	-30.9*	.	.	.	.
CCOC(=O)N1CCC(N2CCN(S(=O)(=O)CC)CC2)CC1	-33.6*	-2.4%	-5.0%	0.1%	-1.1%
CCOC(=O)/C(C#N)=N/Nc1ccccc1OC	-5.4	?	-0.5%	-20.3%	2.7%
Fc1ccc2[nH]c3c(NCCN4CCOCC4)ncnc3c2c1	-34.8*	-10.8%	-10.8%	1.5%	-1.0%
CCC1(C)Cc2c(sc3c2c(=O)n(C)c2nnc(SCc4ccccc4)n32)CO1 (configuration not stated)	-3.8	-23.8%	6.3%	2.7%	0.0%
COC(=O)c1cc(Nc2nc3ccccc3nc2NS(=O)(=O)c2ccc(C)cc2)ccc1Cl	2.6	11.2µM*	35.9%	-7.4%	13.2%
Cc1cc(OCCOCCN(C)C)ccc1Cl	-6.5	-10.0%	-6.4%	-1.4%	-2.5%
COc1ccc(C2Nc3ccccc3C(=O)N2Cc2ccco2)cc1COc1ccc([N+](=O)[O-])cc1 (configuration not stated)	-0.8	0.4%	?	0.2%	-1.2%
NS(=O)(=O)c1ccc(N/N=C/c2ccccc2C(=O)O)c([N+](=O)[O-])c1	-11.8	-21.1%	-16.6%	-1.0%	-2.2%
Cc1cccc(NCc2ccc([N+](=O)[O-])s2)c1	2.0	3.0%	15.8µM*	-0.3%	.
CCc1cc(OCCN(C)C)ccc1Cl	-35.2*	8.0%	-4.0%	0.2%	2.2%
O=C(C1CCN(Cc2cccs2)CC1)N1CCN(Cc2ccc3c(c2)OCO3)CC1	-32.5*	-10.2%	-4.2%	-0.9%	3.7%
O=[N+]([O-])c1ccc(O)c(/C=N/Nc2nn[nH]n2)c1	-46.0*	11.4%	-13.2%	2.9%	1.7%
C=Cc1ccc(Cn2c(C(=O)O)c(CNCc3ccccc3)c3ccc(OC)cc32)cc1	-2.9	.	-17.1%	.	-2.4%
CCOc1ccccc1N1CC(c2nc3ccccc3n2Cc2c(C)cc(C)cc2C)CC1=O (configuration not stated)	2.8	12.6µM*	-3.3%	-27.3%	-1.7%
O=C(O)c1ccc2nc(-c3cc4cccc(O)c4oc3=O)[nH]c2c1	33.7	.	90.7%	.	-1.3%
CSc1ccccc1NC(=O)CN(C)C(C)C(=O)NCc1ccc2c(c1)OCO2 (configuration not stated)	-46.6*	-4.6%	.	-1.0%	.
CC(C)(C)NC(=S)N/N=C\c1ccc(-c2ccc([N+](=O)[O-])cc2)o1	-7.3	25.1µM*	-4.7%	10µM*	12.6µM*

Screening results: PubChem BioAssay, National Center for Advancing Translational Sciences (NCATS)
